Most compounds without a hit are left out; they make up all but 3.8% or so of the library.
GPR32 ag: GPR32 (DRV1) agonism, beta-arrestin recruitment; actives 2.5% (n = 48,000); activation, % at 76.9 µM; CHO-K1 GPR32 beta-arrestin PathHunter luminescence, 90 min; zero percent set by DMSO-only wells; O75388;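 active = activation of at least 60% and not above a set upper limit, about 1 call in 100 departs from these limits; inconclusive = activation of 40% to 60%, or above that upper limit; inactive = activation under 40%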; note: 0% is about no effect
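Engineered CHO-K1 line co-expressing GPR32-ProLink and EA-beta-arrestin. Compound treatment lasted 90 min at 37 °C. Luminescence was recorded after 1 h with substrate at ambient temperature, relative to DMSO basal wells.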
FH mod: Identification of activators of human fumarate hydratase by quantitative high-throughput screening. Fumarate hydratase, mitochondrial (Homo sapiens), P07954. FH coupled MDH/diaphorase resazurin fluorescence, 15 min. Potency, µM (doses to about 79.9 µM), for the others: at the highest dose activity change, negative = inhibition, most hits filed as inhibitors. actives 0.22% (n = 54,000). AID 1347055, 2019; note: potency is the fitted concentration of half-maximal effect; % is set by controls: 0 for no effect and ±100 for the full control effect; the screen sought activators but most active calls are inhibition curves; nearly all actives have a fitted effect of over 45% in size
NTMT1 inh: NTMT1 methyltransferase inhibition; Q9BV86; Potency, µM (highest dose often 114 µM), for the others: at the highest dose activity change, negative = inhibition, usual class: inhibitors; actives 2.5% (n = 59,000); AID 1645870; NTMT1 MTase-Glo SAH luminescence, purified enzyme;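 note: potency is the fitted concentration of half-maximal effect; plate controls were DMSO vehicle for no effect and no enzyme for full effect; nearly all actives have a fitted effect of over 65% in size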
OvCa metastasis: inhibitors of ovarian cancer cell adhesion and invasion in omental model; SKOV3ip1-GFP adhesion/invasion on 3D omental model, fluorescence; Potency, µM (highest dose often 45.8 µM), for inactives: at the highest dose activity change, negative = inhibition, hits mostly inhibitors; actives 0.1% (n = 46,000); AID 1963576;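 note: potency is the fitted concentration of half-maximal effect; plate controls were DMSO wells for no effect and tomatine positive control wells for full effect; nearly all actives have a fitted effect of over 65% in size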
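qHTS, 4-pt dose (0.36-46 umol/L); SKOV3ip1-GFP, 1,200 cells/well, no FBS; primary omental fibroblast/mesothelial co-culture 48 h pre-grown; 2 h RT + 16 h 37 C; PBS wash, 4% PFA; GFP count 488/509 nm.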
Sfp PPTase inh: inhibitors of Bacillus subtilis Sfp PPTase, optimization followup | shares compounds with NTMT1 inh | purified Sfp PPTase enzyme activity, qHTS | Potency, µM (series often up to 114 µM), for inactives: at the top dose activity change, negative = inhibition, usual class: inhibitors | actives 78% (n = 230) | AID 540350
HM489 growth: reduces growth of B. subtilis HM489 strain; shares compounds with NTMT1 inh; B. subtilis HM489 (acpS-) growth, BacTiter-Glo, 5 h; Potency, µM (doses to about 114 µM), without a hit: at the top dose activity change, negative = inhibition, hits mostly inhibitors; actives 50% (n = 220); AID 540353
Sfp PPTase gel: Sfp PPTase inhibition, gel-based detection; shares compounds with NTMT1 inh; purified Sfp PPTase, gel-based product detection; Potency, µM (titrated, usually from 250 µM), inactives show at the top dose activity change, negative = inhibition, usual class: inhibitors; actives 54% (n = 220); AID 540355
Sfp inh gel: Sfp phosphopantetheinyl transferase inhibition, gel detection | shares compounds with NTMT1 inh | purified Sfp PPTase, gel-based product detection | Potency, µM (highest dose often 250 µM), for the others: top-dose activity change, negative = inhibition, hits mostly inhibitors | actives 90% (n = 45) | AID 602362
Sfp inh SAR2: Sfp phosphopantetheinyl transferase inhibition, SAR round 2 | Potency, µM (titrated, usually from 57.1 µM), for the others: at the top dose activity change, negative = inhibition, most hits filed as inhibitors | actives 87% (n = 230) | AID 602370 | shares compounds with NTMT1 inh | purified Sfp enzyme, PPTase activity, qHTS
hGST ctr: hGST A1-1 enzyme inhibition, Sfp SAR counter-screen | shares compounds with NTMT1 inh | hGST A1-1 enzyme activity counter-screen, qHTS | Potency, µM (series often up to 114 µM), without a hit: at the top dose activity change, negative = inhibition, usual class: inhibitors | 55 tested, under 10 active | AID 602391
HSD17B4 counter: HSD17B4 (human) inhibition, HPGD counter-screen | Potency, µM (series often up to 57.1 µM), for the others: at the highest dose activity change, negative = inhibition, actives largely listed as inhibitors | actives 10% (n = 230) | purified HSD17B4, estradiol/NAD+, NADH fluorescence | shares compounds with NTMT1 inh | AID 743187
Target sequence (P51659 whole entry, looked up): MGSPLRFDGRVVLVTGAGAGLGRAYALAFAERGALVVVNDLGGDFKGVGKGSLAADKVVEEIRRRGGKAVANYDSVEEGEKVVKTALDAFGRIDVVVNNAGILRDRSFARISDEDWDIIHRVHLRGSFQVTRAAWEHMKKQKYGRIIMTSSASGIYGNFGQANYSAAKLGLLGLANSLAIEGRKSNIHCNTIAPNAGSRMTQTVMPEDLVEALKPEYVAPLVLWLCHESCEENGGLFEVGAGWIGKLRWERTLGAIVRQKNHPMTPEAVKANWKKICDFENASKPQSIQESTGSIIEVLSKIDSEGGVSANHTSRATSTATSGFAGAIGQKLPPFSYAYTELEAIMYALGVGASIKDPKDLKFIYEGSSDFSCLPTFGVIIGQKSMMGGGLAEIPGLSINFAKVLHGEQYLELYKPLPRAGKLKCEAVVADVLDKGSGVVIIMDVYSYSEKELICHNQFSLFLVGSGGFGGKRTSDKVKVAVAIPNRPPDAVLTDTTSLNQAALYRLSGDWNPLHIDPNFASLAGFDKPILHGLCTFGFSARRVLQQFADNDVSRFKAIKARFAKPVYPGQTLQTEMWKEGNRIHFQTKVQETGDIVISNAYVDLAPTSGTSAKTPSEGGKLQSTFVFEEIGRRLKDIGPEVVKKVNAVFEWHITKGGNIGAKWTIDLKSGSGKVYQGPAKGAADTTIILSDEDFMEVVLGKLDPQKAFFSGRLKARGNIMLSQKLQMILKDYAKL
ALDH1A1 counter: counter-screen for HPGD inhibitors: human ALDH1A1 inhibition. shares compounds with NTMT1 inh. recombinant ALDH1A1, NADH fluorescence, propionaldehyde/NAD+. Potency, µM (doses to about 57.1 µM), without a hit: top-dose activity change, negative = inhibition, actives largely listed as inhibitors. actives 93% (n = 230). AID 743195
NNMT counter: human NNMT inhibition, NTMT1 counter-screen; shares compounds with NTMT1 inh; NNMT MTase-Glo luminescence, SAH detection; Potency, µM (series often up to 57.1 µM), without a hit: at the top dose activity, negative = inhibition, most hits filed as inhibitors; actives 10% (n = 120); AID 1645878
* hit, by the source's call; i = inactive; ? = inconclusive; . = no result shown; [ ] = remark or other dose. Unless noted, calls come from the whole dose curve; as a rule, active = well fitted curve in the direction sought with a large enough effect; inconclusive = small, poorly fitted or top-dose-only effect, or another doubt; inactive = no such curve, though single readings can be large; an effect the other way counts as inactive or inconclusive.

SMILES	GPR32 ag	FH mod	NTMT1 inh	OvCa metastasis	Sfp PPTase inh	HM489 growth	Sfp PPTase gel	Sfp inh SAR2	HSD17B4 counter	ALDH1A1 counter	others
COc1cc(NC(=S)N2CCN(c3cccc(C(F)(F)F)c3)CC2)nc2ccccc12	.	.	?	.	1.87µM*	46.9µM*	0.794µM*	0.65µM*	-57.0%	5.41µM*
CN(C)c1ccc2nc(NC(=S)N3CCN(c4cccc(C(F)(F)F)c4)CC3)sc2c1	.	.	12.9%[57.5 µM]	.	?	?	20µM*	10.2µM*	?	9.61µM*
CCOc1ccc(-c2cc3nc(C4CCN(C(=O)OC(C)(C)C)CC4)c(C(=O)Nc4cccc(Cl)c4C)cn3n2)cc1	-14.5	-22.2%	5.4%	6.7%	.	.	.	.	.	.
CC(C)C(=O)c1cn(CC(=O)COc2ccc(Oc3ccccc3)cc2)c2ccc(C(=O)O)cc12	.	-13.1%	-5.8%[57.5 µM]	.	.	.	.	.	.	.
CCCc1oc2ccc(NS(=O)(=O)c3ccc(OC)cc3)cc2c1C(=O)OCC	-16.9	?	?	-26.9%	.	.	.	.	.	.
COc1cccc(NC(=S)N2CCN(c3ncc(C(F)(F)F)cc3Cl)CC2)n1	.	.	?	.	?	12.0%	4.5%	4.57µM*	-13.2%	1.08µM*
Cc1nc(-c2ccc(S(=O)(=O)Nc3ccc(C)c(N(C)C)c3)cc2)co1	43.7	-2.9%	-7.1%	8.2%	.	.	.	.	.	.
COc1cccc(NC(=S)N2CCN(c3cccc(C(F)(F)F)c3)CC2)n1	.	.	.	.	13.2µM*	41.8µM*	20µM*	11.5µM*	19.2µM*	15.2µM*
Cc1cc2c(c(=O)[nH]1)OC(C(O)CC(C)C)O2 (stereo not drawn)	.	-1.5%	-15.6%	.	.	.	.	.	.	.	NNMT counter=2.0%
COc1ccc(-c2cc(C(=O)NCCc3ccccc3)c3c(-c4ccccc4)[nH]nc3n2)cc1	-19.9	7.0%	0.5%	-27.9%	.	.	.	.	.	.
CCN(CC)c1ccc(NC(=O)c2cccn2-c2nnc(N3CCCCC3)s2)c(C)c1	76.5*	?	?	21.9%	.	.	.	.	.	.
Cc1c(C(=O)NCc2cccc(Cl)c2)sc2nc3n(c(=O)c12)CCCC3	-1.0	-9.2%	-4.5%	i	.	.	.	.	.	.
CCCOc1ccc(CCc2nc3cc(-c4c(C)noc4C)ccc3n2CCN2CCOCC2)cc1	.	-6.5%	25.2%[57.5 µM]	.	.	.	.	.	.	.
COc1cccc(NC(=S)N2CCN(c3ccc(Cl)c(Cl)c3)CC2)n1	.	.	.	.	?	29.6%	95.4µM*	8.13µM*	?	6.07µM*	Sfp inh gel=107µM*;hGST ctr=?

Screening data (PubChem BioAssay)
